The whole screen tested about 310,000 compounds, of which about 1,200 (0.39%) were called active. The rule behind the calls is not given here. The list is a sample of the results. Measured potencies and affinities stand elsewhere.
Target: Large T antigen (Simian virus 40) (UniProt P03070)
Assay: SV40 large T antigen inhibitors, biochemical (AID 1903)
Conditions: SV40 large T antigen ATPase/helicase inhibition assay; at 20 µM; stronger effect = higher value

Large T antigen (Simian virus 40), sequence (P03070 whole entry, looked up): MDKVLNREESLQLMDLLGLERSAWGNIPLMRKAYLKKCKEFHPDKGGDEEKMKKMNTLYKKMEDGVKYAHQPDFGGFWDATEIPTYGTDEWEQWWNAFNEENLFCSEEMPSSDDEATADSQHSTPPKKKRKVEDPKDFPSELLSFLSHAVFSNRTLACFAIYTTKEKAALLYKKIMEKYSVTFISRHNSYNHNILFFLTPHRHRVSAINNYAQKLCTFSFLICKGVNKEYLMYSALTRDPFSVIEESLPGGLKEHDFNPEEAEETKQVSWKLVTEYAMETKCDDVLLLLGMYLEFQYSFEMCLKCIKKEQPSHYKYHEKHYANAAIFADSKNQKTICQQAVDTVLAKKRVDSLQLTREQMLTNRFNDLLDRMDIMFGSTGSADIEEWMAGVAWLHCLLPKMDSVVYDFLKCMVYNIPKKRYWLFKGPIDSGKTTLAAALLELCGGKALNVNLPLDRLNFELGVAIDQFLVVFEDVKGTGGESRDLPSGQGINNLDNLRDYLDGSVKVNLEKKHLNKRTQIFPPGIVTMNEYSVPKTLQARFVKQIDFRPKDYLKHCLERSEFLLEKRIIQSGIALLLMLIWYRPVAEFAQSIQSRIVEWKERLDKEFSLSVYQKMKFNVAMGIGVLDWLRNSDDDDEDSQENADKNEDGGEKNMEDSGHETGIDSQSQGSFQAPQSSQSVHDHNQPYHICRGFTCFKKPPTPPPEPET

inhibition, inactive:
COc1ccc(S(=O)(=O)Nc2cc(C(=O)NC3CCCCCC3)ccc2N2CCOCC2)cc1 3.07%, CCc1nn(CC(=O)NCCCN2CCCC2=O)c(=O)c2cc3sccc3n12 -4.15%, Cc1ccc(NS(=O)(=O)c2c(C)[nH]c(C)c2C(=O)N2CCCCC2)c(Cl)c1 -2.05%, CCOC(=O)c1ccc(NC(=O)C(=O)NCc2ccccn2)cc1 -2.35%, CC(C)(CC(=O)O)CC(=O)Nc1ccc2c(c1)ncn2CCc1ccccc1 5.95%, COc1ccc(/C=C2/SC(=O)NC2=O)cc1 12.9%, NC1=NC(=O)S/C1=C\c1ccc(F)cc1 8.64%, O=C1NC(=O)/C(=C\c2ccc(Cl)nc2)S1 8.29%, CC(C)(C)c1ccc(/C=C2\SC(=O)N=C2N)cc1 5.32%, COc1ccc(/C=C2\SC(=O)N=C2N)cc1OC 8.84%, CCOc1cc(/C=C2\SC(N)=NC2=O)ccc1O 34.2%, Cc1c(N=C2NC(=O)/C(=C/c3cccc([N+](=O)[O-])c3)S2)c(=O)n(-c2ccccc2)n1C 4.3%, Cc1c(N=C2C(=O)Nc3ccccc32)c(=O)n(-c2ccccc2)n1C 1.2%, CCN(CC)CCSc1nc(O)c(C(C)C)c(=O)[nH]1 14.1%, COC(=O)[C@@H](Cc1c[nH]c2ccccc12)NC(=O)c1cc(=O)[nH]c2ccccc12 2.68%, CCOc1cc(S(=O)(=O)NC2CCCC2)ccc1Cl 2.79%, O=C(NCc1cccs1)C(=O)c1c[nH]c2ccccc12 -25.6%, Cc1occc1-c1nnc(SCC(=O)N2CCOCC2)o1 1.14%, O=S(=O)(Nc1nc2c(s1)CCCC2)c1ccc(Br)cc1 -1.56%, COc1ccc(/C=C(\NC(=O)c2ccccc2)C(=O)OCC2CCCN3CCCCC23)cc1OC (configuration not stated) -3.64%, COc1ccc(/C=C/C(=O)OCC(=O)Nc2cc(S(=O)(=O)N(C)C)ccc2Cl)cc1 3.97%, COc1cccc(NC(=O)c2ccc(N3C(=O)C4CC=C(C)CC4C3=O)cc2)c1 (configuration not stated) 7.31%, Cc1cccc(S(=O)(=O)Nc2nc3ccccc3nc2Nc2ccc3c(c2)OCO3)c1 17.6%, Cc1nc2ccc(Br)cc2c2c1CC(CBr)O2 (configuration not stated) 10.6%, O=C(O)c1cccc(Nc2c3ccccc3nc3ccccc23)c1 -9.05%, Cc1ccc(O)c(Nc2c3ccccc3nc3ccccc23)c1 12.6%, CCCCNC(=O)OCCNC(=O)NC 7.67%, COc1ccc(NC(=S)NCC2CCN(c3ccc(OC)cc3)C2)cc1 (configuration not stated) 36.1%, COc1ccc(N2CCC(CNC(=S)Nc3cc(C)cc(C)c3)C2)cc1 (configuration not stated) 28.6%, COc1ccc(N2CCN(CC(=O)Nc3c(C)cc(C)cc3C)CC2)cc1 24%, COc1ccc(N2CCC(CNC(=S)Nc3cccc(C)c3)C2)cc1 (configuration not stated) 21.4%, COc1ccc(N2CCN(C(=S)Nc3cc(C)ccc3C)CC2)cc1 3.41%, COc1ccc(N2CCC(CNC(=S)Nc3cc(C)ccc3C)C2)cc1 (configuration not stated) 36.6%, Nc1nnnn1CC(=O)N/N=C/C=C/c1ccccc1 13.8%, CC(C)N=C(Nc1ccccc1)c1cccnc1 -1.87%, Cc1snc(SCc2ccc(F)cc2)c1C#N 10.8%, COc1ccc(NC(=O)c2ccc(-n3cnnn3)cc2)c([N+](=O)[O-])c1 -1.81%, O=C1CSC(=S)N1c1cccc(Br)c1 9.66%, O=c1c2c([N+](=O)[O-])cc([N+](=O)[O-])cc2nc2ccccn12 9.53%, O=C1c2c([N+](=O)[O-])cc([N+](=O)[O-])cc2S(=O)N1Cc1ccccc1 (configuration not stated) 11.3%, CC1CCCC(C)N1C(=O)COC(=O)c1ccc2c(c1)OCO2 (configuration not stated) -2.3%, Cc1ccc(S(=O)(=O)N2CCN(C(=O)COC(=O)CCOc3cc(C)ccc3C)CC2)cc1 7.19%, COc1ccccc1OCC(=O)N1CCNC1=O 12%, O=C1NC(=S)N/C1=C/c1ccc2c(c1)OCO2 11.6%, O=Cc1ccc2c(c1)CCN2Cc1ccccc1 3.42%, O=C(O)c1cc(NS(=O)(=O)c2ccc3ccccc3c2)ccc1O 25.9%, CC(=O)c1c(C)oc2ccc(NS(=O)(=O)c3ccc(O)c(C(=O)O)c3)cc12 20.5%, O=C(O)c1cccc(S(=O)(=O)Nc2ccc3c(c2)OCO3)c1 15.8%, O=C(O)c1cccc(S(=O)(=O)Nc2ccc3[nH]c(=O)[nH]c3c2)c1 -8.06%, C=CCN(c1ccccc1)S(=O)(=O)c1cccc(C(=O)NNC(=O)c2ccccc2O)c1 7.21%, CC(C)c1nc(SCC(=O)Nc2ccc3c(c2)OCCO3)c2c(=O)n(C)c(=O)n(C)c2n1 3.08%, Cc1c(NC(=O)/C(C#N)=C/c2ccc(-c3cc(Cl)ccc3Cl)o2)c(=O)n(-c2ccccc2)n1C 0.645%, C/C(=N\Nc1nc(N)cc(Cl)n1)c1ccc(F)cc1 1.42%, CSc1cccc(CNC(=O)C2CCC(=O)N(CCc3ccccn3)C2)c1 (configuration not stated) 25.2%, Cc1ccc(-c2ccc(=O)n(CC(=O)NCCN3C(C)CCCC3C)n2)cc1 (configuration not stated) 0.56%, COc1ccccc1N(CC(=O)NCc1ccccc1C)S(=O)(=O)c1ccc(C)cc1 2.07%, Cc1ccc2c(c1)/C(=C/c1ccco1)C(=O)N2 -3.2%, O=C1Nc2ccccc2Nc2ncccc21 -0.98%, COc1cc(C)c2c(c1C=O)Oc1c(c(C)c(O)c3c1C(O)OC3=O)OC2=O (configuration not stated) 20%, COc1cc(C(=O)O)c2c(c1C)OC(=O)c1c(C)cc(O)c(C=O)c1O2 5.23%, Cc1ccccc1NC(=O)NC1(C(=O)N2CCN(C)CC2)CCCCC1 8.19%, COc1cc(OC)cc(C(=O)N/N=C/c2ccc(OC)c(COc3ccc(F)cc3)c2)c1 -6.49%, Cc1ccc(-c2nnc(Nc3cccc(O)c3)c3ccccc23)cc1S(=O)(=O)NCCO 34.4%, CC(=O)Nc1ccc(Nc2nnc(-c3ccc(C)c(S(=O)(=O)NCCO)c3)c3ccccc23)cc1 10.9%, Cc1cnc(NCCc2ccccc2)s1 7.89%, O=C(CSc1nncc2ccccc12)Nc1cccc(C(=O)O)c1 27.1%, CN(CC(=O)Nc1ccc(F)cc1)C(=O)COc1ccc([N+](=O)[O-])cc1Cl 0.38%, C[C@@H]1O[C@@H](O[C@H]2[C@H](Oc3cc(O)c4c(c3)OC(c3ccc(O)cc3)CC4=O)O[C@H](CO)[C@@H](O)[C@@H]2O)[C@H](O)[C@H](O)[C@H]1O (some centres not stated) 34%, C[C@@H]1O[C@@H](O[C@H]2[C@H](Oc3cc(O)c4c(c3)O[C@H](c3ccc(O)cc3)CC4=O)O[C@H](CO)[C@@H](O)[C@@H]2O)[C@H](O)[C@H](O)[C@H]1O 25.7%, CC(C)Oc1ccc(CN2CCCC(CO)(Cc3ccc(F)cc3)C2)cc1 (configuration not stated) 6.25%, Cc1nn(-c2ccccc2)c2sc(C(=O)NCCN3CCOCC3)cc12 16.1%, O=C1NN(c2cccc(Br)c2)C(=O)/C1=C\c1ccc(N2CCOCC2)cc1 8.36%, O=C1NN(c2cccc(Br)c2)C(=O)/C1=C\c1ccccc1 26.7%, O=C(NCc1ccccc1)C1CC(=O)N(c2ccc(OCC(=O)N3CCCC3)cc2)C1 (configuration not stated) 5.81%, COc1ccccc1N(CC(=O)NCc1ccco1)S(C)(=O)=O 15.8%, O=C(O)c1cccc(Nc2ccc3nonc3c2[N+](=O)[O-])c1 10.9%, O=[N+]([O-])c1c(Nc2ccccn2)cc(Cl)c2nonc12 27.4%, O=C(O)c1cccc(Nc2cc(Cl)c3nonc3c2[N+](=O)[O-])c1 20.1%, O=[N+]([O-])c1c(Nc2ccccc2O)cc(Cl)c2nonc12 29.4%, O=C(O)c1ccccc1Nc1cc(Cl)c2nonc2c1[N+](=O)[O-] 33.3%, CN(C)c1cc(Nc2cccc(O)c2)c([N+](=O)[O-])c2nonc12 16.9%, Cc1c(Nc2cc(Cl)c3nonc3c2[N+](=O)[O-])c(=O)n(-c2ccccc2)n1C 26.5%, CN(C)c1cc(Nc2ccc(O)cc2)c([N+](=O)[O-])c2nonc12 14.7%, O=C(O)c1cnc(-c2ccccc2)nc1Sc1ccc(Cl)cc1 12.4%, CCOc1ccc(C(c2nnnn2C(C)(C)C)N2CCN(C(=O)c3ccco3)CC2)cc1 (configuration not stated) 4.34%, CC(NS(=O)(=O)c1ccc(F)cc1)C(c1cccs1)N1CCOCC1 (configuration not stated) -5.54%, COC(=O)c1ccccc1NC(=O)CCCCCn1nnc2ccccc2c1=O 26.9%, COc1cccc(CN(C)CC(=O)NCc2ccc(F)cc2)c1OC -3.04%, CC(=O)Oc1ccc(-c2cccc(C(=O)Oc3ccccc3)c2)cc1 -7.54%, CCN(CC)S(=O)(=O)c1ccc(NC(=O)COC(=O)CCc2cc(OC)c(OC)c(OC)c2)cc1 0.42%, O=[N+]([O-])c1ccccc1NCCOc1ccccc1 5.2%, COC(=O)c1ccccc1NC(=O)C/C(C)=N/NC(=O)CC#N 6.52%
